Laboratory results: the supplement of paper PMC12669797
Several values for one entry are separate records, joined by “and”; a condition that tells them apart may be missing. Equal entries are not always repeated. ± gives the standard deviation of the averaged measurements.

Assays:
ES2 = test: cell viability relative to DMSO control (MTS) (fraction of DMSO control); higher = more viable cells / less growth inhibition; details: 10 µM; 48 h
Method in brief: (§1)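 After 24 h of growth in 96-well plates at 5000 cells per well, TOV-21G and ES2 clear cell carcinoma cells were treated for 48 h with a 367-compound […] library at 10 µM final concentration. Cell viability was measured by MTS assay and expressed relative to vehicle control wells as a fraction.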

TOV-21G = test: as above; details: 10 µM; 48 h
Method in brief: as §1

SMILES: CC1=C2C[C@H]3[C@@H](CC=C4C[C@@H](O)CC[C@@]43C)[C@@H]2CC[C@]12O[C@@H]1C[C@H](C)CN[C@H]1[C@H]2C [cyclopamine]
- cell viability (ES2): 0.92
- cell viability (TOV-21G): 0.927

SMILES: N[C@@H]1C[C@H]1c1cc(F)cc(F)c1OCc1ccccc1 [S2101 (LSD1 inhibitor II)]
- cell viability (ES2): 0.792
- cell viability (TOV-21G): 1.04

SMILES: C[C@]12CCC(=O)C(O)=C1CC[C@@H]1[C@@H]2CC[C@]2(C)C(=O)CC[C@@H]12 [Formestane]
- cell viability (ES2): 1.11
- cell viability (TOV-21G): 1.32

SMILES: C[C@H]1O[C@@H](n2cnc3c(N)ncnc32)C[C@@H]1O [2',5'-dideoxyadenosine]
- cell viability (ES2): 0.972
- cell viability (TOV-21G): 1.05

SMILES: O=C(O)c1nn(Cc2ccc(Cl)cc2Cl)c2ccccc12 [Lonidamine]
- cell viability (ES2): 0.925
- cell viability (TOV-21G): 1.09

SMILES: COc1ccc2c3c([nH]c2c1)[C@H](C=C(C)C)N1C(=O)[C@@H]2CCCN2C(=O)[C@@H]1C3 [Fumitremorgin C]
- cell viability (ES2): 0.945
- cell viability (TOV-21G): 0.838

SMILES: CC(C)(O)/C=C/C(=O)[C@](C)(O)[C@H]1[C@H](O)C[C@@]2(C)[C@@H]3CC=C4[C@@H](C=C(O)C(=O)C4(C)C)[C@]3(C)C(=O)C[C@]12C [Cucurbitacin I]
- cell viability (ES2): 0.393
- cell viability (TOV-21G): 0.328

SMILES: COC[C@H]1OC(=O)c2coc3c2[C@@]1(C)C1=C(C3=O)[C@@H]2CCC(=O)[C@@]2(C)C[C@H]1OC(C)=O [Wortmannin]
- cell viability (ES2): 0.956 ± 0.059
- cell viability (TOV-21G): 0.6 ± 0.027

SMILES: O=C1NC(=O)c2c1c1c3ccccc3n3c1c1c2c2ccccc2n1[C@H]1CC[C@@H]3O1
- cell viability (ES2): 0.973 and 1.25
- cell viability (TOV-21G): 1.01 and 1.24

SMILES: CC[C@@]1([C@@H]2O[C@@H]([C@H]3O[C@@](O)(CO)[C@H](C)C[C@@H]3C)C[C@@H]2C)CC[C@H]([C@]2(C)CC[C@]3(C[C@H](O)[C@@H](C)[C@@H]([C@@H](C)[C@@H](OC)[C@H](C)C(=O)O)O3)O2)O1 [Monensin]
- cell viability (ES2): 0.419
- cell viability (TOV-21G): 0.368

SMILES: CC(C)(C)c1cc(C=C(C#N)C#N)cc(Br)c1O
- cell viability (ES2): 0.94 ± 0.18
- cell viability (TOV-21G): 1.09 ± 0.034

SMILES: CC[C@H]1/C=C/C=C/C[C@@H](C)[C@H](O)[C@@](C)(O)C(=O)[C@@H](C)[C@H](O)[C@@H](C)C(=O)[C@@H](C)[C@H](O)[C@@H](C)/C=C/C(=O)O[C@@H]2[C@H](C)[C@H](CC1)O[C@]1(CC[C@H](C)[C@H](C[C@@H](C)O)O1)[C@H]2C [Oligomycin]
- cell viability (ES2): 0.67
- cell viability (TOV-21G): 0.535

SMILES: CN1C(=O)[C@]2(Cc3cn([C@]45C[C@@]67SS[C@@](CO)(C(=O)N6[C@H]4Nc4ccccc45)N(C)C7=O)c4ccccc34)SS[C@@]1(CO)C(=O)N2C [Chetomin]
- cell viability (ES2): 0.32
- cell viability (TOV-21G): 0.254

SMILES: C#CCN(C)C(C)Cc1ccccc1 (stereo not given) [Deprenyl]
- cell viability (ES2): 1.12
- cell viability (TOV-21G): 1.01

SMILES: O=C1C2CCN(CC2)C1(CO)CO
- cell viability (ES2): 1.01
- cell viability (TOV-21G): 1.1
